Most compounds without a hit are left out; they make up all but 3.4% or so of the library.
MITF primary: human MITF inhibition, primary screen. O75030. AlphaScreen MITF homodimerization, bead proximity signal. inhibition, % at 2.6 µM. 650,000 tested, 0.91% active. AID 1259374; in the data active = inhibition above about 50%;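 also: 0% = vehicle wells with protein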
Target sequence (O75030 whole entry, looked up): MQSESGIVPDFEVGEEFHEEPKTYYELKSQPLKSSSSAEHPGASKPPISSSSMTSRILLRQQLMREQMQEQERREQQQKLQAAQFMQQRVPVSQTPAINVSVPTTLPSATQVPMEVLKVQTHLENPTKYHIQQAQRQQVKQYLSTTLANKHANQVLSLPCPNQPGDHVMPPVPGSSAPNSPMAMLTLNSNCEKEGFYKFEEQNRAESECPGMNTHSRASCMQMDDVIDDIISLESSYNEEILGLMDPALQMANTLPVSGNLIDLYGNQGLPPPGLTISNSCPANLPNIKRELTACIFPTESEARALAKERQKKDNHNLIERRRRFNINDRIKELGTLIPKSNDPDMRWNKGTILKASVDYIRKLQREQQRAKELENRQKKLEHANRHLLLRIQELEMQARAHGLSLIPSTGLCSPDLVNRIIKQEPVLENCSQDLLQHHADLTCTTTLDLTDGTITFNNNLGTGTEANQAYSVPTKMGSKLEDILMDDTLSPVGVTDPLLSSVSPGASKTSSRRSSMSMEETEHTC
TEAD-YAP inh: TEAD-YAP interaction inhibition | 640,000 tested, 1.4% active | inhibition, % at 9.12 µM | AID 1259422 | HEK-TIYL cells, TEAD-Gal4/YAP UAS-luciferase luminescence; in the data active = inhibition above about 32%;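 also: 0% = median of test compound wells and 100% = reference inhibitor wells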
FBW7 activator: human FBW7 E3 ligase activation, primary screen; Q969H0; 650,000 tested, 0.13% active; normalized activity (activation), % at 26.1 µM; AlphaScreen FBW7–phospho-cyclin E peptide binding, activator screen; AID 1259310; in the data active = normalized activity above about 1.9%;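 also: purified mutant Fbw7 with reduced substrate affinity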
GPR151 ag: human GPR151 activation; Q8TDV0; PathHunter beta-arrestin GPR151 cells, luminescence; activation, % at 11.2 µM; 650,000 tested, 1% active; in the data active = activation above about 4.9%;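 also: 0% = median of compound wells and 100% = cells with positive control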
* marks the source's active call; other numbers are inactive results; x = no result shown.

SMILES	MITF primary	TEAD-YAP inh	FBW7 activator	GPR151 ag
Cc1cc(C)n(-c2ncc(-c3ccc([N+](=O)[O-])cc3)cn2)n1	-4.3	58.8*	0.3	-1.2
CN(Cc1ccccc1)c1ccnc2c(-c3ccc(CO)cc3)cnn12	-12.5	-39.2	0.2	0.3
COC(=O)c1ccc(-c2ccc(/C=C(\C#N)c3nc(N)c(C#N)c(N)c3C#N)o2)cc1	17.9	12.3	4.7*	0.1
Cc1cc(/C=C(\C#N)C(=O)N2CCOCC2)c(C)n1-c1ccccc1	1.8	71.3*	-0.2	-3.3
N/C(=N\OC(=O)c1ccc(I)cc1)c1ccccn1	-13.2	80.9*	-0.1	-7.5
CC(=O)NC(c1ccc(Cl)cc1Cl)c1cc([N+](=O)[O-])c2cccnc2c1O (stereo not drawn)	58.1*	31.4	-1.8	0.8
O=C1CC(c2cccs2)CC2=C1C(c1cc(=O)c3ccccc3o1)Nc1ccccc1N2 (stereo not drawn)	10.5	13.6	0.2	-0.4
Cc1cc(C(=O)NN=C2C3CC4CC(C3)CC2C4)c2ccccc2n1	0.4	47.3*	-0.1	-0.9
Cc1cnc(N2CCN(c3ccccn3)CC2)nc1Nc1ccccc1	5.8	-3.1	-0.1	-0.9
O=C(OCc1csc(Nc2ccccc2)n1)C1CC2C=CC1C2 (stereo not drawn)	-5.7	37.7*	0.1	-4.0
Cn1ccnc1SCc1cn2ccsc2n1	0.8	-51.2	0.3	0.3
O=[N+]([O-])c1ccc(Cl)c(S(=O)(=O)N2CCN(Cc3ccccc3)CC2)c1	12.9	6.5	-0.3	1.0
CCNC(=O)N1CCCC(c2nnc(-c3ccccc3F)s2)C1 (stereo not drawn)	-5.4	38.2*	-0.2	-4.6
COc1ccc2nc(-c3ccc(N)cc3)[nH]c2c1	1.1	53.8*	0.1	-6.7
O=C(Nc1ccc(CN2CCOCC2)cc1)c1cnn2ccccc12	7.0	91.3*	-0.2	-4.2
O=C1NC(CC(=O)N2CCC(c3ncncc3-c3ccncc3)CC2)c2ccccc21 (stereo not drawn)	-2.5	-13.2	-0.1	-0.1
COc1ccc(OCCCCCNCCO)cc1	-6.8	-15.7	0.0	-1.9
O=C(NNC(=O)c1cccnc1SCc1cccc([N+](=O)[O-])c1)c1ccccn1	24.0	39.3*	-0.8	-0.6
O=C1CCCC2=C1C(c1ccncc1)Nc1ccc(C(=O)c3ccccc3)cc1N2 (stereo not drawn)	-11.1	24.5	0.0	0.4
Oc1c(C(c2ccncc2)N2CCCC2)ccc2cccnc12 (stereo not drawn)	76.1*	12.1	-0.1	-0.3
O=C(Nc1ccc(-c2nc3ccccc3s2)cc1)C1CC1	13.6	79.3*	0.2	-3.5
O=C(CSc1nc2[nH]ncc2c(=O)n1-c1ccccc1)Nc1ccc2c(c1)OCCO2	7.1	50.0*	0.0	0.3
Cc1cc(C)c2cc3c(N)c(C(=O)Nc4nccs4)sc3nc2c1	4.7	-16.0	5.4*	-0.9
CC(=O)n1c2c(c3ccccc31)OC(N)=C(C#N)C2c1cc(Br)ccc1F (stereo not drawn)	1.6	60.7*	0.1	0.1
COc1ccc(/C=C/C(=O)Nc2ccc(S(=O)(=O)N3CCCCCC3)cc2)cc1	5.5	32.1*	0.0	1.1
SMILES	MITF primary	TEAD-YAP inh	FBW7 activator	GPR151 ag
Cn1c(=O)c2c(nc(Oc3ccc4c(c3)OCO4)n2Cc2ccccc2F)n(C)c1=O	10.8	-4.4	1.1	-2.0
O=[N+]([O-])C1=Cc2ccccc2OC1c1ccc2c(c1)OCO2 (stereo not drawn)	20.6	-58.4	0.5	0.8
CN(C)S(=O)(=O)c1ccc(S(=O)(=O)NCc2ccncc2)cc1	-11.5	43.2*	-0.1	0.7
Cc1ccc(OCC(=O)Nc2ccc(-c3nc4ccc(C)cc4s3)cc2)cc1	6.3	-17.3	0.2	-0.3
COc1cc(OC)cc(C(=O)N/N=C(\C)CC(=O)NC2CCCCC2)c1	-3.4	60.3*	-0.1	0.1
CC(C)(C)C1CCc2c(sc(NC(=O)CCCOc3ccc(Cl)cc3Cl)c2C#N)C1 (stereo not drawn)	2.0	-0.8	-0.1	0.1
CC1(Cc2ccc3c(c2)OCO3)C(=O)Nc2ccc(-c3cccnc3)cc21 (stereo not drawn)	10.6	42.1*	0.2	0.7
O=c1[nH]ncn1-c1ccc(OCc2ccccc2)cc1	-1.4	7.1	0.1	-10.1
Cc1nc(NCCCn2ccnc2)c2ccccc2n1	8.3	9.0	0.0	0.0
